Compound activity: PubChem, several laboratories
E coli growth-1: inhibitors of Escherichia coli growth; OD600, 23 h; hits give low values; OD600 absorbance (no concentration beside the values); 330,000 tested, 0.21% active;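 active = OD600 absorbance below the run mean of sample wells minus 3.6 SD, in any replicate, cut at about 0.56 in these data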
Tat transport: inhibitors of E. coli Tat protein transport. E. coli MC4100 TorA-mCherry Tat export, fluorescence. inhibition, % at 10 µM. AID 488895. 340,000 tested, 0.036% active;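 active = mean replicate inhibition at least 50% and at least half of replicates individually reaching 50%; inconclusive = only one of the two criteria met; inactive = neither criterion met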;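 note: exported cargo escapes ClpAP degradation while cytoplasmic cargo is degraded and loses fluorescence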
AddAB inh: less growth of phage-infected E. coli with AddAB; inhibition, % at 11.9 µM; E. coli expressing H. pylori AddAB, absorbance growth; 330,000 tested, 0.29% active; in the data active = inhibition above about 12%
E coli growth-2: reduces bacterial viability in AddAB counter-screen; inhibition, % at 11.9 µM; E. coli V3065 growth, OD600 absorbance, 18 h; 330,000 tested, 0.27% active;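 active = inhibition above the campaign's mean inhibition across all tested compounds plus 3 SD, cut at about 9.9% in these data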;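 note: uninfected addAB+ strain grown without phage in ampicillin broth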
phage Ecoli inh: E. coli growth loss with phage present; growth absorbance; inhibition, % at 11.9 µM; 360,000 tested, 0.26% active; in the data active = inhibition above about 11%
AddAB conf: confirmation screen: growth loss of phage-infected E. coli expressing H. pylori AddAB. shares compounds with AddAB inh. AID 488942. inhibition, % at 11.9 µM. 880 tested, 64% active. E. coli V3065 expressing H. pylori AddAB, T4 phage, OD; T4 phage with gene 2 nonsense mutations;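 active = mean inhibition above a set limit taken from the earlier primary screen, cut at about 13% in these data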;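 note: higher means less bacterial growth since AddAB block lets phage replicate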
RecBCD counter: AddAB counter-screen: growth loss of RecBCD+ E. coli infected with mutant T4 phage; inhibition, % at 11.9 µM; AID 488955; 880 tested, 73% active; E. coli V66 + mutant T4 phage, OD growth; shares compounds with AddAB inh;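 active = mean inhibition above the mean of solvent-only control wells plus 3 SD, cut at about 4% in these data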;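 note: optical density read after an 18 h incubation at 37 °C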
bact viab count: counter-screen: bacterial growth inhibition. shares compounds with AddAB inh. bacterial viability, absorbance (AddAB counterscreen). inhibition, % at 11.9 µM. 880 tested, 35% active. AID 488956; in the data active = inhibition above about 25%
Large screens that a line does not name were inactive (follow-up assays come after a bar, where shown). Rows were chosen to be rich in hits. Some 0.51% of all compounds tested hit in one or more screens of this group.

COc1ccc(-c2nc(C(N)=O)c3[nH]c(=O)n(-c4ccccc4OC)c3n2)c(OC)c1	AddAB inh 43, E coli growth-2 18 | AddAB conf inactive | RecBCD counter inactive | bact viab count inactive
S=c1nc[nH]c2c1ncn2C1CCCO1 (centres undefined)	AddAB inh 26, E coli growth-2 22 (no result: E coli growth-1) | AddAB conf inactive | RecBCD counter inactive | bact viab count inactive
Cc1ccc(C=NNC(=O)Cn2nc(C)c(Br)c2C)o1	none (no result: Tat transport, AddAB inh, E coli growth-2, phage Ecoli inh)
CCN1CCN(C(=O)C2CCN(c3nnc(-n4c(C)ccc4C)s3)CC2)CC1	AddAB inh 131 | AddAB conf inactive | RecBCD counter inactive | bact viab count inactive
CCOC(=O)CC1C(C(=O)OCC)ON2OC(C(=O)OC)C(C(=O)OCC)C12 (centres undefined)	AddAB inh 46, E coli growth-2 21 | AddAB conf inactive | RecBCD counter inactive | bact viab count inactive
C/C(=N\Nc1nc2ccccc2[nH]1)c1ccccn1	AddAB inh 27, E coli growth-2 27, phage Ecoli inh 27 (no result: E coli growth-1) | AddAB conf 25 | RecBCD counter 14 | bact viab count inactive
CCC(=O)NC(c1ccccc1OC)c1ccc2cccnc2c1O (centres undefined)	AddAB inh 28, E coli growth-2 24 (no result: phage Ecoli inh) | AddAB conf 18 | RecBCD counter 23 | bact viab count inactive
CCn1cc(C(=O)O)c(=O)c2cc(F)c(N3CCN(S(=O)(=O)c4ccc(NC(=O)OC)cc4)CC3)cc21	E coli growth-1 0.0615, AddAB inh 36.7, E coli growth-2 17.9 | AddAB conf 100.9 | RecBCD counter 28.8 | bact viab count 100.5
CC(=O)NC(c1cccs1)c1cc(F)c2cccnc2c1O (centres undefined)	none
Cc1ccc2c(c1)C1CN(C)CCC1N2S(=O)(=O)c1ccc(F)cc1 (centres undefined)	none (no result: Tat transport, AddAB inh, E coli growth-2, phage Ecoli inh)
Cc1c(Br)c([N+](=O)[O-])nn1C(C)C(=O)NCc1ccco1 (centres undefined)	AddAB inh 17 | AddAB conf 17 | RecBCD counter inactive | bact viab count inactive
CCCCn1c(=O)[nH]c2ccccc21	AddAB inh 13.9 | AddAB conf inactive | RecBCD counter inactive | bact viab count inactive
NCCCCC(C(=O)NCCCCCCCCCCC(=O)N1CCNCC1)n1cc(CCO)nn1 (centres undefined)	none (no result: Tat transport, AddAB inh, E coli growth-2, phage Ecoli inh)
CCCCOCC(O)CCc1n[nH]c(=S)n1-c1ccccc1 (centres undefined)	AddAB inh 84, E coli growth-2 27 | AddAB conf inactive | RecBCD counter inactive | bact viab count inactive
C=CCOc1ccccc1C=NNC(=O)Cc1ccccc1	none (no result: Tat transport, AddAB inh, E coli growth-2, phage Ecoli inh)
CN1CCN(C(c2ccccn2)c2cc(Cl)c3cccnc3c2O)CC1 (centres undefined)	none
CCN(CC)c1ccc(C=NN=C(N)N)c(O)c1	none (no result: Tat transport, AddAB inh, E coli growth-2, phage Ecoli inh)
O=C(Nc1ccc(C(F)(F)F)cc1[N+](=O)[O-])OC1C(Cc2ccccc2)NS(=O)(=O)C2CC3C=C[C@]12O3 (some centres undefined)	none (no result: Tat transport, AddAB inh, E coli growth-2, phage Ecoli inh)
O=C1NCCO1	AddAB inh 100, E coli growth-2 101 (no result: E coli growth-1) | AddAB conf inactive | RecBCD counter inactive | bact viab count inactive
COC(=O)CC1C(C(=O)OC)ON2OC(C(=O)OC)C(C(=O)OC)C12 (centres undefined)	none
COc1ccccc1C(=O)Nc1ccc(S(=O)(=O)Nc2nccs2)cc1	none
Cc1ccc(S(=O)(=O)N2CCC(C(=O)NNC(=O)c3ccccc3O)CC2)cc1C	AddAB inh 13.7 | AddAB conf inactive | RecBCD counter 9.4 | bact viab count inactive
Cc1ccc(NC(=O)CSc2n[nH]c(C)c2[N+](=O)[O-])cc1	AddAB inh 14 | AddAB conf inactive | RecBCD counter 4.7 | bact viab count inactive
Cc1ccc(S(=O)(=O)CCC(=O)Nc2ccc(S(=O)(=O)N(C)C)cc2)cc1	AddAB inh 97, E coli growth-2 96 (no result: Tat transport, phage Ecoli inh) | AddAB conf inactive | RecBCD counter inactive | bact viab count inactive
COc1cc(CNC(=O)c2ccc3oc(C(C)C)nc3c2)cc(OC)c1	AddAB inh 14 | AddAB conf inactive | RecBCD counter 6.4 | bact viab count inactive
CCN(Cc1ccccc1)C(=O)Cn1cc2c(n1)CCCC2	AddAB inh 12 | AddAB conf inactive | RecBCD counter inactive | bact viab count inactive
NC1CCN(c2nc3c(cc2F)c(=O)c(C(=O)O)cn3-c2ccc(F)cc2F)C1 (centres undefined)	E coli growth-1 0.07, Tat transport 72, AddAB inh 101, E coli growth-2 102, phage Ecoli inh 101 | AddAB conf 97 | RecBCD counter 100 | bact viab count 100
CCN1/C(=C/C=C/c2oc3ccc(-c4ccccc4)cc3[n+]2CC)Oc2ccc(-c3ccccc3)cc21	AddAB inh 12, E coli growth-2 12 | AddAB conf inactive | RecBCD counter 5.6 | bact viab count inactive
CCn1cc(C(=O)NCc2ccc3c(c2)OCO3)c(=O)c2cc(F)c(N3CCN(C(=O)c4ccco4)CC3)cc21	E coli growth-1 0.052, AddAB inh 97, E coli growth-2 91 | AddAB conf 99 | RecBCD counter 10 | bact viab count 98
CCn1nnnc1SCC(=O)NCc1ccc2c(c1)OCO2	AddAB inh 21, E coli growth-2 13 | AddAB conf inactive | RecBCD counter inactive | bact viab count inactive
O=C(NCCc1ccc(Cl)cc1)C1CCN(S(=O)(=O)c2cccc3nonc23)CC1	none
O=C(Oc1cccc2cccnc12)c1cccc([N+](=O)[O-])c1	none
CCc1ccc(C(=O)/C=C/Nc2ccc(S(=O)(=O)Nc3onc(C)c3C)cc2)cc1	AddAB inh 14 | AddAB conf inactive | RecBCD counter inactive | bact viab count inactive
COc1cc(C2Nc3cc(Cl)c(S(N)(=O)=O)cc3S(=O)(=O)N2)cc(OC)c1OC (centres undefined)	none
CC(Nc1c([N+](=O)[O-])c(=O)oc2ccccc12)C(Cl)c1ccccc1 (centres undefined)	none
Cc1ccc(NC(=O)CCNC(=O)c2ccco2)cc1	AddAB inh 15 | AddAB conf inactive | RecBCD counter inactive | bact viab count inactive
Cc1ccc(-c2c(C(=O)NN=Cc3c[nH]c4ccccc34)nnn2-c2nonc2N)cc1	none (no result: Tat transport, AddAB inh, E coli growth-2, phage Ecoli inh)
COc1ccc(NC(=O)Nc2cccc3ccccc23)c(OC)c1	none
Cn1nnnc1SCC1=C(C(=O)O)N2C(=O)C(NC(=O)C3CC3c3ccccc3)C2SC1 (centres undefined)	none
O=C(NN=C/C=C/c1ccccc1)NC1CCCCC1	none (no result: Tat transport, AddAB inh, E coli growth-2, phage Ecoli inh)
COC(=O)c1cc(S(=O)(=O)NCc2ccc(F)cc2)cn1C	AddAB inh 15 | AddAB conf inactive | RecBCD counter inactive | bact viab count inactive
O=C(CC1CC=CCC(Cc2ccc(F)cc2)C(=O)OC(c2ccccc2)CNC1=O)NC(CO)Cc1ccccc1 (centres undefined)	none (no result: Tat transport, AddAB inh, E coli growth-2, phage Ecoli inh)
